Source: article PMC5540273 (PLoS ONE, 2017)

Experiments:
Conditions in all cases: concentration: 1 μM, replicates: in singlicate; n = 1
SRPK3 = system: SRPK3
STK16 = system: STK16
STK33 = system: STK33
STK35 = system: STK35
STK36 = system: STK36
STK39 = system: STK39
SYK = system: SYK
SgK110 = system: SgK110
TAK1 = system: T1, TAK1
T1 construct: gene MAP3K7

TAOK1 = system: TAOK1
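Also: KINOMEscan kinase panel screen.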

| SMILES | %Inh (SRPK3) [%] | %Inh (STK16) [%] | %Inh (STK33) [%] | %Inh (STK35) [%] | %Inh (STK36) [%] | %Inh (STK39) [%] | %Inh (SYK) [%] | %Inh (SgK110) [%] | %Inh (TAK1) [%] | %Inh (TAOK1) [%] |
| --- | --- | --- | --- | --- | --- | --- | --- | --- | --- | --- |
| COc1ccc(Nc2nccc(N3CCC(NC(=O)Nc4cccc(C(C)=O)c4)C3)n2)cc1 (stereo not shown) [GSK1379731] | 0 | 14 | 0 | 0 | 0 | 0 | 1 | 0 | 0 | 0 |
| O=C(NCCCN1CCOCC1)c1cccc(Nc2nccc(Nc3ccc(Oc4ccccc4)cc3)n2)c1 [GW663929] | 0 | 64 | 10 | 34 | 33 | 23 | 0 | 0 | 19 | 0 |
| O=c1cc(N2CCOCC2)nc2n(Cc3cccc(F)c3)ccn12 [GSK2297430] | 7 | 14 | 0 | 18 | 0 | 0 | 11 | 0 | 0 | 0 |
| Cc1nnc(-c2ccc(C)c(-c3ccc(C(=O)Nc4ccc(NS(C)(=O)=O)cc4)cc3)c2)o1 [GW702865] | 3 | 0 | 0 | 0 | 24 | 14 | 33 | 4 | 4 | 0 |
